PubChem BioAssay (NCATS)
Results filed as inconclusive are left out. Unmarked numbers belong to inactive results. Calls follow the shape of the dose curve; as a rule, active = well fitted curve in the direction sought with a large enough effect; inconclusive = small, poorly fitted or top-dose-only effect, or another doubt; inactive = no such curve, though single readings can be large; an effect the other way counts as inactive or inconclusive.

Target: Nuclear receptor subfamily 1 group I member 2 (Homo sapiens) (UniProt O75469)
Sequence (O75469 whole entry, looked up): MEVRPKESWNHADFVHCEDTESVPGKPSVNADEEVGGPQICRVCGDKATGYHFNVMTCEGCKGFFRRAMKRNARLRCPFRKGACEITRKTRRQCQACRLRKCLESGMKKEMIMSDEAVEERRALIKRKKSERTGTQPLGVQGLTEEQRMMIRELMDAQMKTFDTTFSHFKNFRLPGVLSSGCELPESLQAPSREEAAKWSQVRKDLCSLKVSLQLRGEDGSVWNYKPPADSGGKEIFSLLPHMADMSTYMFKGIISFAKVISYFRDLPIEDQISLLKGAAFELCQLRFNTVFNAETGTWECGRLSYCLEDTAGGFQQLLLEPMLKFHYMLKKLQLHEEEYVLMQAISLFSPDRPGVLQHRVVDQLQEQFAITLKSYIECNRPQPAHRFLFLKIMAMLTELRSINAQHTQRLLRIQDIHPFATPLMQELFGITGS
Test: Dual reporter qHTS for agonist of Pregnane X Receptor (hPXR) against the NCATS DSHEA and TCM libraries: Luminescence readout (AID 1920059)
Conditions: hPXR dual reporter cells, luciferase luminescence agonist; series mostly up to 40 µM; activation: at the top concentration
In short: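 hPXR-Luc HepG2 cells, 2000/well in 5% charcoal-stripped FBS medium, attached 5 h, then exposed 24 h at 37C to compounds. Viability by CellTiter-Fluor, then luciferase luminescence with ONE-Glo.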
Also: 0% is about no effect.

Row | SMILES | activation
1 | CC(C)=CCCC(C)=CCCC(C)=CCCC=C(C)CCC=C(C)CCC=C(C)C | -4.04%
2 | CCCCCCCCCCCCCCCCCCCCCCCCCCCCCCO | -7.37% [at 5 µM]
3 | CC(C)c1ccc(C=O)cc1 | -5.1% [at 68.2 µM]
4 | O=Cc1ccccc1O | -6.83% [at 68.2 µM]
5 | CC/C=C\C/C=C\C/C=C\C/C=C\CCCCC(=O)O | -9.78% [at 5 µM]
6 | C=C1C[C@@]23CC[C@H]4[C@@](C)(CCC[C@@]4(C)C(=O)O[C@@H]4O[C@H](CO)[C@@H](O)[C@H](O)[C@H]4O)[C@@H]2CC[C@]1(O[C@@H]1O[C@H](CO)[C@@H](O)[C@H](O[C@@H]2O[C@H](CO)[C@@H](O)[C@H](O)[C@H]2O)[C@H]1O[C@@H]1O[C@@H](C)[C@H](O)[C@@H](O)[C@H]1O)C3 | -5.13%
7 | C=C1C[C@]23CC[C@H]4[C@@](C)(CCC[C@@]4(C)C(=O)O)[C@@H]2CC[C@@]1(O[C@@H]1O[C@H](CO)[C@@H](O)[C@H](O)[C@H]1O[C@@H]1O[C@H](CO)[C@@H](O)[C@H](O)[C@H]1O)C3 | -7.11%
8 | Cc1ccc(C(C)C)cc1 | -4.33% [at 68.2 µM]
9 | Cc1ncc(COP(=O)(O)O)c(C)c1O | 14.4%
10 | OCCc1ccc(O)cc1 | -10.7% [at 68.2 µM]
11 | CN(CC(=O)O)C(=N)N | -7.24% [at 121 µM]
12 | COc1ccc(C(=O)O)cc1 | -11.4% [at 68.2 µM]
13 | CC(C)(O)[C@@H]1CC[C@](C)([C@@H]2[C@H](O)C[C@]3(C)C4C[C@@H](O[C@H]5O[C@@H](CO)[C@H](O)[C@@H](O)[C@@H]5O)C5C(C)(C)[C@H](O[C@H]6OC[C@H](O)[C@@H](O)[C@@H]6O)CC[C@]56CC46CC[C@@]23C)O1 (some centres not stated) | -5.76%
14 | C=CC(=C)CCC=C(C)C | -3.48%
15 | CC1=CCC(O)(C(C)C)CC1 (configuration not stated) | -7.67% [at 68.2 µM]
16 | CCCCCC/C=C\CCCCCCCC(=O)O | -5.36%
17 | CC(C)=CCC[C@](C)(O[C@@H]1O[C@H](CO)[C@@H](O)[C@H](O)[C@H]1O)[C@H]1CC[C@]2(C)[C@@H]1[C@H](O)C[C@@H]1[C@@]3(C)CC[C@H](O)C(C)(C)[C@@H]3[C@@H](O[C@@H]3O[C@H](CO)[C@@H](O)[C@H](O)[C@H]3O[C@@H]3O[C@@H](C)[C@H](O)[C@@H](O)[C@H]3O)C[C@]12C | -5.85%
18 | C[C@@H]1O[C@@H](OC[C@H]2OC(Oc3c(-c4ccc(O)c(O)c4)oc4cc(O)cc(O)c4c3=O)[C@H](O)[C@@H](O)[C@@H]2O)[C@H](O)[C@H](O)[C@H]1O (some centres not stated) | -8.26%

Target: Nuclear receptor subfamily 1 group I member 2 (Homo sapiens) (UniProt O75469)
Test: Dual reporter qHTS for antagonist of Pregnane X Receptor (hPXR) against the NCATS DSHEA and TCM libraries: Luminescence Readout (AID 1920060);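 also: HepG2 cells carrying hPXR luciferase reporter stimulated with rifampicin at 2 µM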
Conditions: hPXR dual reporter cells, luciferase luminescence, antagonist mode; series mostly up to 40 µM; activity change, negative = inhibition: at the top concentration
In short: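 HepG2 hPXR-Luc, 2000 cells/well, charcoal-stripped FBS medium; 5 h attach; RIF 2 uM final; 24 h 37C/5% CO2; CellTiter-Fluor 1 h, fluor 405/540; ONE-Glo 30 min RT, lum.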

Row | SMILES | activity change, negative = inhibition
19 | O=C(/C=C/c1ccc(O)c(O)c1)O[C@@H]1CC(C(=O)O)=C[C@@H](O)[C@H]1O | -14.4%
20 | CC(C)=CCCC(C)(OC1OC(COC2OC(CO)C(O)C2O)C(O)C(O)C1O)C1CCC2(C)C1C(O)CC1C3(C)CCC(OC4OC(CO)C(O)C(O)C4OC4OC(CO)C(O)C(O)C4O)C(C)(C)C3CCC12C (configuration not stated) | 17.9%
21 | O=C(O)CC(O)(C(=O)O)C(O)C(=O)O (configuration not stated) | 9.22%
22 | CCCCCC(=O)CC | 3.31% [at 121 µM]
23 | CC1(C)C2CCC1(C)C(O)C2 (configuration not stated) | 7.27%
24 | O[C@@H]1[C@@H](O)[C@H](OC/C=C/c2ccccc2)O[C@H](CO[C@@H]2OC[C@H](O)[C@H](O)[C@H]2O)[C@H]1O | 12.8%
25 | OCC1=C[C@@H](O)[C@@H]2C=CO[C@@H](OC3O[C@H](CO)[C@@H](O)[C@H](O)[C@H]3O)[C@H]12 (some centres not stated) | 3.64%
26 | CCCCCCCCCC=O | -4.88% [at 68.2 µM]
27 | CC(=O)OC1CC2CCC1(C)C2(C)C (configuration not stated) | -8.56%
28 | CC(C)=CCCC(C)=CCCC(C)=CCCC=C(C)CCC=C(C)CCC=C(C)C | 0.663%
29 | CCCCCCCCCCCCCCCCCCCCCCCCCCCCCCO | -14.7% [at 5 µM]
30 | CC(C)c1ccc(C=O)cc1 | -9.06% [at 68.2 µM]
31 | CC/C=C\C/C=C\C/C=C\C/C=C\CCCCC(=O)O | -24.2% [at 5 µM]
32 | C=C1C[C@@]23CC[C@H]4[C@@](C)(CCC[C@@]4(C)C(=O)O[C@@H]4O[C@H](CO)[C@@H](O)[C@H](O)[C@H]4O)[C@@H]2CC[C@]1(O[C@@H]1O[C@H](CO)[C@@H](O)[C@H](O[C@@H]2O[C@H](CO)[C@@H](O)[C@H](O)[C@H]2O)[C@H]1O[C@@H]1O[C@@H](C)[C@H](O)[C@@H](O)[C@H]1O)C3 | -4.31%
33 | C=C1C[C@]23CC[C@H]4[C@@](C)(CCC[C@@]4(C)C(=O)O)[C@@H]2CC[C@@]1(O[C@@H]1O[C@H](CO)[C@@H](O)[C@H](O)[C@H]1O[C@@H]1O[C@H](CO)[C@@H](O)[C@H](O)[C@H]1O)C3 | -12.1%
34 | Cc1ccc(C(C)C)cc1 | -0.372% [at 68.2 µM]
35 | Cc1ncc(COP(=O)(O)O)c(C)c1O | -3.59%
36 | OCCc1ccc(O)cc1 | -10.9% [at 68.2 µM]
37 | CN(CC(=O)O)C(=N)N | -6.97% [at 121 µM]
38 | COc1ccc(C(=O)O)cc1 | -14.3% [at 68.2 µM]
39 | CC(C)(O)[C@@H]1CC[C@](C)([C@@H]2[C@H](O)C[C@]3(C)C4C[C@@H](O[C@H]5O[C@@H](CO)[C@H](O)[C@@H](O)[C@@H]5O)C5C(C)(C)[C@H](O[C@H]6OC[C@H](O)[C@@H](O)[C@@H]6O)CC[C@]56CC46CC[C@@]23C)O1 (some centres not stated) | -9.17%
40 | C=CC(=C)CCC=C(C)C | 4.85%
41 | CCCCCC/C=C\CCCCCCCC(=O)O | -6.4%
42 | C[C@@H]1O[C@@H](OC[C@H]2OC(Oc3c(-c4ccc(O)c(O)c4)oc4cc(O)cc(O)c4c3=O)[C@H](O)[C@@H](O)[C@@H]2O)[C@H](O)[C@H](O)[C@H]1O (some centres not stated) | -17.7%
